A selection: hits, their analogues and other compounds. The true share with any hit is near 12%.
Lassa entry inh – inhibitors of Lassa virus binding or cell entry. Lassa virus pseudotype entry inhibition, cell reporter. Potency, µM (titrated, usually from 37.9 µM), actives largely listed as inhibitors. 300,000 compounds, 1.2% hits. AID 540256; calls by dose curve; tested in HEK293 cells; further: nearly all actives have a fitted effect of over 50% in size
Shiga toxin inh – inhibitors of Shiga toxin in Vero cells. 290,000 compounds, 9.2% hits. inhibition, % at 38.7 µM. Vero cells, Shiga toxin protein synthesis inhibition reporter; in the data active means inhibition mostly above about 28%, no sharp cut-off; inactive means mostly below about 43%
MARV entry inh – Marburg virus entry inhibition; Potency, µM (titrated, usually from 37.8 µM), usual class: inhibitors; Marburg virus pseudotyped entry inhibition, cell reporter; 300,000 compounds, 1.8% hits; calls by dose curve; tested in HEK293 cells
Cycloheximide cs – counter-screen for Shiga toxin inhibitors: cycloheximide protein synthesis inhibition; cell reporter, cycloheximide protein synthesis inhibition counterscreen; max response, %; 300,000 compounds, 12% hits; in the data active means max response mostly above about 13%, no sharp cut-off; inactive means mostly below about 14%; further: read at 38.3 µM for the half of the compounds with a filed dose
HeLa G2M arrest – causes HeLa cells to arrest in G2/M phase | shares compounds with MARV entry inh | HeLa cell cycle G2/M arrest, Hoechst DNA content imaging | Potency, µM, usual class: inhibitors | 25 compounds, 60% hits
WI-38 cytotox – counter-screen for perinucleolar compartment inhibitors: WI-38 cytotoxicity. shares compounds with MARV entry inh. WI-38 normal lung fibroblasts, ATPLite luminescence ATP viability, 24 h. Potency, µM (highest dose often 46.1 µM), hits mostly inhibitors. 120 tested, under 10 active. AID 2729
PNC inh conf – confirmation of perinucleolar compartment assembly inhibitors; shares compounds with MARV entry inh; PC3M PTB-GFP, PNC prevalence imaging, 16 h; Potency, µM (highest dose often 46.1 µM), hits mostly inhibitors; 120 compounds, 50% hits; AID 2730
PC3M casp3-7 – PC3M caspase 3/7 activation by PNC inhibitor hits; shares compounds with MARV entry inh; PC3M-GFP caspase 3/7 activation, luminescence, 24 h; activity change, positive = activation, % at 46.1 µM; 120 tested, under 10 active; AID 2731
Each line names hits and unclear results; the compound was inactive in the other large screens (follow-up assays come after a bar, where shown). Unless noted, the call rests on the fitted dose curve; in most records, active means well fitted curve in the direction sought with a large enough effect; inconclusive means small, poorly fitted or top-dose-only effect, or another doubt; inactive means no such curve, though single readings can be large; an effect the other way counts as inactive or inconclusive.

C[C@]12Cc3cn4c(nc3C=C1CCC1C2CC[C@@]2(C)[C@H]1CC[C@@]2(O)C#N)nc1ccccc14 (stereo partly drawn)	Lassa entry inh 5.2µM, MARV entry inh 10µM (no result: Shiga toxin inh, Cycloheximide cs) | HeLa G2M arrest inconclusive
CCC(=O)N1CCN(c2ccc(Cl)cc2NC(=S)NC(=O)c2ccco2)CC1	none (no result: Shiga toxin inh, Cycloheximide cs)
CSc1ccc(-c2nc3ncccn3c2Nc2ccc(C)c(C)c2)cc1	MARV entry inh inconclusive (no result: Shiga toxin inh, Cycloheximide cs)
COc1cc(NC(=S)NC(=O)c2ccc(C(C)(C)C)cc2)ccc1NC(=O)c1cccs1	Lassa entry inh 1µM, MARV entry inh inconclusive | WI-38 cytotox inactive | PNC inh conf 4µM | PC3M casp3-7 inactive
Cc1ccccc1C(=O)NNC(=S)Nc1cccc(C(F)(F)F)c1	Lassa entry inh inconclusive, MARV entry inh inconclusive, Cycloheximide cs 28 | WI-38 cytotox inactive | PNC inh conf inactive | PC3M casp3-7 inactive
COc1ccccc1C1CC(=O)Oc2ccc(C(C)(C)C)cc21 (stereo not drawn)	none (no result: Lassa entry inh, MARV entry inh)
O=C(NC(=S)NCc1ccccc1)c1cccnc1	none
Cc1cn(-c2ccccc2)c(C)c1/C=N\Nc1nc(N2CCOCC2)nc(N2CCOCC2)n1	none (no result: Lassa entry inh, MARV entry inh)
O=[N+]([O-])c1cc(/C=N/Nc2nc3ccccc3[nH]2)c(O)cc1O	Lassa entry inh 10µM, Shiga toxin inh 104, MARV entry inh 8.9µM, Cycloheximide cs 43 | WI-38 cytotox inactive | PNC inh conf 28µM | PC3M casp3-7 inactive
OC[C@@H]1O[C@H](O)[C@H](O)[C@@H](O)[C@@H]1O	none (no result: Lassa entry inh, MARV entry inh)
COc1ccc(NC(=O)Nc2nnc(Cc3ccc(F)cc3)s2)cc1	Lassa entry inh inconclusive
O=C(N/N=C/c1ccc2c(c1)OCCO2)c1ccncc1	MARV entry inh inconclusive
Cc1c2ccncc2c(C)c2c1[nH]c1ccccc12	Lassa entry inh 6.5µM, MARV entry inh 4.1µM | HeLa G2M arrest inconclusive | WI-38 cytotox inactive | PNC inh conf inconclusive | PC3M casp3-7 inactive
FC(F)Oc1ccccc1NC(=S)NCCc1ccccc1	none (no result: Shiga toxin inh, Cycloheximide cs)
C#CCn1c(S(=O)(=O)Cc2ccc(F)cc2)nc(-c2ccccc2)c1-c1ccccc1	Lassa entry inh 3.7µM, MARV entry inh 0.92µM | WI-38 cytotox inactive | PNC inh conf 7.9µM | PC3M casp3-7 inactive
CSc1nnc2c3ccccc3n(CCc3ccccc3)c2n1	Lassa entry inh 1µM, MARV entry inh 0.58µM | WI-38 cytotox inactive | PNC inh conf 5µM | PC3M casp3-7 inactive
COc1cc(O)c(C=Nc2ccccc2NS(=O)(=O)c2ccc(C)cc2)c(OC)c1	none (no result: Shiga toxin inh, Cycloheximide cs)
Cc1cc(=O)[nH]c(N=N/C(=N/Nc2ccccc2C)c2ccccc2)n1	Lassa entry inh 4µM, MARV entry inh 0.79µM | WI-38 cytotox inactive | PNC inh conf inconclusive | PC3M casp3-7 inactive
CN1C/C(=C\c2ccc(N3CCOCC3)cc2)C(=O)/C(=C/c2ccc(N3CCOCC3)cc2)C1	MARV entry inh inconclusive
Cc1cc(C(=O)Cn2nnc3ccccc3c2=O)c(C)n1-c1ccccc1F	Lassa entry inh 1.1µM, MARV entry inh 3.2µM, Cycloheximide cs 46 | WI-38 cytotox 14µM | PNC inh conf 4.5µM | PC3M casp3-7 inactive
Cc1cccc(-n2c(SCC(=O)Nc3ncc(Cl)cc3Cl)nc3ccccc32)c1	Lassa entry inh 0.82µM, MARV entry inh 1.2µM | WI-38 cytotox inactive | PNC inh conf 5µM | PC3M casp3-7 inactive
O=C(NCC1CCCO1)c1cc(S(=O)(=O)Nc2ccc(Br)cc2)ccc1Cl (stereo not drawn)	none (no result: Lassa entry inh, MARV entry inh)
Cc1cccc(/C=C(\c2nc3ccccc3[nH]2)S(=O)(=O)c2ccccc2)c1	Lassa entry inh inconclusive, MARV entry inh 13µM | WI-38 cytotox inconclusive | PNC inh conf 22µM | PC3M casp3-7 inactive
CCOc1nc(-c2ccccc2)ccc1-c1noc(COc2ccccc2)n1	MARV entry inh inconclusive
Cc1cc(C(=O)Nc2ccncc2)c2ccccc2n1	none (no result: Lassa entry inh, MARV entry inh)
COc1cccc(CNc2cccc3cccnc23)c1O	Shiga toxin inh active, Cycloheximide cs 16 | WI-38 cytotox inactive | PNC inh conf inactive | PC3M casp3-7 inactive
